This is part of a sample that, as a whole, favours compounds with a hit. Of some 79,000 tested, about 15% had one in any assay. Values without a mark were called inactive. Cut-off read from the data, not from the text of the source: active = growth inhibition above about 70%; inactive = the rest.
test: NCI Yeast Anticancer Drug Screen. Data for the mec2-1 strain (AID 157); conditions: S. cerevisiae mec2-1 strain, at 50.0 µM, stronger effect = higher value
Outline: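 Vehicle-treated cultures served as reference for growth inhibition of compound-exposed mec2-1 yeast.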

Compound	growth inhibition [%]
CCCC(=O)Nc1cc(C(=O)N2C[C@@H]3C[C@]34C2=CC(=O)c2[nH]cc(C)c24)n(COC)c1	10.5
COC(=O)CCSCCC(=O)OC	-0.15
C/C(=N/NC(=S)Nc1cccc(Cl)c1)c1cccc(/C(C)=N\NC(=S)Nc2cccc(Cl)c2)n1	46
COc1ccc(C/C=N/Nc2ccc([N+](=O)[O-])cc2[N+](=O)[O-])cc1OC	-8.05
COC(=O)c1ccc(/C=C2\CCc3ccccc3C2=O)cc1	-9.15
O=c1c2cc3c(=O)n(O)c(=O)c3cc2c(=O)n1O	-18.2
O=C1C(O)=CC(=C(c2ccccc2)c2ccccc2)c2cc(Br)ccc21	26.2
COc1ccc2nc(-c3ccc(F)cc3)cc(C(=O)O)c2c1	-14.7
CCCCCC(CN(C)C)C(=O)CC(SCC)c1ccccc1 (stereo not given)	20.4
C[P+]1(CCc2ccc(Cl)cc2)CC=CC1	5.2
CC1(O)CC2(O)C=CC3=C(C(=O)c4cccc(O)c4C3=O)C2(O)C(=O)C1O (stereo not given)	4.1
CCN(CC)C(=O)CC(C)(C)O	9.15
O=C(Cc1ccccc1)NN1C(=O)/C(=C\c2ccc(O)cc2)SC1=Nc1ccccc1	-1.05
C=CCC1CCC/C1=N\O (stereo not given)	10.4
N#CCc1nc(-c2ccccc2)n[nH]1	4.55
OC12C=CC(CCCC1)O2 (stereo not given)	-6.65
CCCCCCCC(=O)NC(O)C(Cl)(Cl)C(C)Cl (stereo not given)	-6.35
CCCCCCCCCCCCC1CC(=O)OC1=O (stereo not given)	-15.4
CCCC(CCC(C)=O)[N+](=O)[O-] (stereo not given)	-3.15
O=c1c2cnc3cc(Cl)ccc3c2[nH]n1-c1ccc(Cl)cc1	0.45

Compound	growth inhibition [%]
C=C(C)c1ccc(B2Nc3ccccc3N2)cc1	30.2
COC(=O)C1C(O)C(C)C(O)OC1C(C)C(O)C(C)/C=C\C=C(/C)C(=O)Nc1c(C)c(OC(C)=O)c2c(c1O)C(=O)C(C)=C1OCOC(/C(C)=C/C(C)=O)=C12 (stereo not given)	8.3
CCOC(=O)Cc1c(Cc2[nH]c(C(=O)OCc3ccccc3)c(CC(=O)OCC)c2CC(=O)OCC)[nH]c(C(=O)OCc2ccccc2)c1CC(=O)OCC	-21.6
NC(=O)c1ccccc1C(N)=O	-10.6
CC1(C)CC(OP(=O)(c2ccccc2)c2ccccc2)CC(C)(C)N1O	12.8
O=C1c2c(c3c4ccccc4[nH]c3c3[nH]c4ccccc4c23)C(=O)N1Cc1ccccc1	-5.95
O=C(CP(c1ccccc1)c1ccccc1)c1cccc(C(=O)CP(c2ccccc2)c2ccccc2)c1	-22.1
O=C(NO)c1c(F)c(F)c(C(=O)NO)c(F)c1F	7.05
NCCCCC(N)C(=O)O.[Cu+2] (stereo not given)	3.95
Cc1cccc(C2=C/C(=C(\SS/C(C(=O)c3ccc(OCC(=O)O)c(Cl)c3Cl)=C3\C=C(c4cccc(C)c4)SS3)C(=O)c3ccc(OCC(=O)O)c(Cl)c3Cl)SS2)c1	-22.8
Cc1ccc(N=Cc2cccs2)c(Br)c1	-20.1
Cc1ccccc1NC(=O)/C=C\C(=O)O	-10.3
CN1C/C(=C\c2ccco2)c2nc(N)nc(-c3ccco3)c2C1	-3.35
COc1cc(CC(=O)O)c(Br)cc1C	20.9
CCCCCCCCCO/N=C\c1c2c(O)c3c(O)c(C)c4c(c3c1O)C(=O)C(C)(O/C=C\C(OC)C(C)C(OC(C)=O)C(C)C(O)C(C)C(O)C(C)/C=C\C=C(\C)C(=O)N2)O4 (stereo not given)	19.9
O=C(Cc1ccccc1C(=O)O)c1ccccc1	-18.6
CCOC(=O)NCc1ccccc1	8.7
CCc1ccccc1NOC	-1.9
NC(CCC(=O)NC(CSSCCCCS(=O)O)C(=O)NCC(=O)O)C(=O)O (stereo not given)	-8.2
CCN(CC)CCC1CCNCC1	-25.2

test: NCI Yeast Anticancer Drug Screen. Data for the sgs1 mgt1 strain (AID 161);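 note: 0% = growth of cultures given vehicle only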; conditions: S. cerevisiae sgs1 mgt1 strain, at 50.0 µM, stronger effect = higher value
Outline: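 Genetically altered yeast, compound exposure, growth inhibition relative to vehicle.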

Compound	growth inhibition [%]
CCCC(=O)Nc1cc(C(=O)N2C[C@@H]3C[C@]34C2=CC(=O)c2[nH]cc(C)c24)n(COC)c1	30.6
COC(=O)CCSCCC(=O)OC	-8.15
C/C(=N/NC(=S)Nc1cccc(Cl)c1)c1cccc(/C(C)=N\NC(=S)Nc2cccc(Cl)c2)n1	62.6
COc1ccc(C/C=N/Nc2ccc([N+](=O)[O-])cc2[N+](=O)[O-])cc1OC	-2.3
COC(=O)c1ccc(/C=C2\CCc3ccccc3C2=O)cc1	-16.2
O=c1c2cc3c(=O)n(O)c(=O)c3cc2c(=O)n1O	-9.45
O=C1C(O)=CC(=C(c2ccccc2)c2ccccc2)c2cc(Br)ccc21	44.4
COc1ccc2nc(-c3ccc(F)cc3)cc(C(=O)O)c2c1	9.75
CCCCCC(CN(C)C)C(=O)CC(SCC)c1ccccc1 (stereo not given)	8.85
C[P+]1(CCc2ccc(Cl)cc2)CC=CC1	-2.9
CC1(O)CC2(O)C=CC3=C(C(=O)c4cccc(O)c4C3=O)C2(O)C(=O)C1O (stereo not given)	30.4
CCN(CC)C(=O)CC(C)(C)O	-5.75
O=C(Cc1ccccc1)NN1C(=O)/C(=C\c2ccc(O)cc2)SC1=Nc1ccccc1	28.9
C=CCC1CCC/C1=N\O (stereo not given)	17.3
N#CCc1nc(-c2ccccc2)n[nH]1	13.1
OC12C=CC(CCCC1)O2 (stereo not given)	-7.4
CCCCCCCC(=O)NC(O)C(Cl)(Cl)C(C)Cl (stereo not given)	3.35
CCCCCCCCCCCCC1CC(=O)OC1=O (stereo not given)	13
CCCC(CCC(C)=O)[N+](=O)[O-] (stereo not given)	-8.85
O=c1c2cnc3cc(Cl)ccc3c2[nH]n1-c1ccc(Cl)cc1	1.85

Compound	growth inhibition [%]
C=C(C)c1ccc(B2Nc3ccccc3N2)cc1	45.6
COC(=O)C1C(O)C(C)C(O)OC1C(C)C(O)C(C)/C=C\C=C(/C)C(=O)Nc1c(C)c(OC(C)=O)c2c(c1O)C(=O)C(C)=C1OCOC(/C(C)=C/C(C)=O)=C12 (stereo not given)	9.8
CCOC(=O)Cc1c(Cc2[nH]c(C(=O)OCc3ccccc3)c(CC(=O)OCC)c2CC(=O)OCC)[nH]c(C(=O)OCc2ccccc2)c1CC(=O)OCC	-19
NC(=O)c1ccccc1C(N)=O	8.95
CC1(C)CC(OP(=O)(c2ccccc2)c2ccccc2)CC(C)(C)N1O	-6.3
O=C1c2c(c3c4ccccc4[nH]c3c3[nH]c4ccccc4c23)C(=O)N1Cc1ccccc1	4.95
O=C(CP(c1ccccc1)c1ccccc1)c1cccc(C(=O)CP(c2ccccc2)c2ccccc2)c1	-5.05
O=C(NO)c1c(F)c(F)c(C(=O)NO)c(F)c1F	4
NCCCCC(N)C(=O)O.[Cu+2] (stereo not given)	-4.9
Cc1cccc(C2=C/C(=C(\SS/C(C(=O)c3ccc(OCC(=O)O)c(Cl)c3Cl)=C3\C=C(c4cccc(C)c4)SS3)C(=O)c3ccc(OCC(=O)O)c(Cl)c3Cl)SS2)c1	-0.6
Cc1ccc(N=Cc2cccs2)c(Br)c1	-0.2
Cc1ccccc1NC(=O)/C=C\C(=O)O	-0.7
CN1C/C(=C\c2ccco2)c2nc(N)nc(-c3ccco3)c2C1	8.9
COc1cc(CC(=O)O)c(Br)cc1C	4.15
CCCCCCCCCO/N=C\c1c2c(O)c3c(O)c(C)c4c(c3c1O)C(=O)C(C)(O/C=C\C(OC)C(C)C(OC(C)=O)C(C)C(O)C(C)C(O)C(C)/C=C\C=C(\C)C(=O)N2)O4 (stereo not given)	11.5
O=C(Cc1ccccc1C(=O)O)c1ccccc1	-23.6
CCOC(=O)NCc1ccccc1	10.3
CCc1ccccc1NOC	-1.05
NC(CCC(=O)NC(CSSCCCCS(=O)O)C(=O)NCC(=O)O)C(=O)O (stereo not given)	11.3
CCN(CC)CCC1CCNCC1	-1.8

Reference: PubChem BioAssay (NCI)
